Results taken from the supplement of paper PMC10849652.
About 8,800 targets were measured; listed, in parts, are those with a hit and a random draw of the rest. About 0.5% of all pairs of compound and target were hits.

How the values were obtained:
Assay in all cases: log2 fold change, soluble protein after heating vs DMSO (PISA); higher = thermal stabilisation; K562 lysate, 10 uM; active = over 0.2 and 3.5 SD of the protein, either way, in both replicates (recomputed)
vemurafenib = compound: CCCS(=O)(=O)Nc1ccc(F)c(C(=O)c2c[nH]c3ncc(-c4ccc(Cl)cc4)cc23)c1F [vemurafenib]
Outline: (§1)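 Values give the log-two fold change in thermal stability against solvent controls, from duplicates. Crude K562 extract at 1 mg/mL protein, made by dounce homogenisation in PBS pH 7.4 with 1 mM MgCl2, was treated with 10 μM compound for 30 min. After 3 min heating across 48°C-58°C, aliquots were pooled, adjusted to 0.5% NP-40 at 4°C and centrifuged at 21,000xg for 90 min. The supernatant was measured by TMTpro 16plex LC-MS/MS with channel sums equalised.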

[1] = compound: CCCS(=O)(=O)Nc1ccc(F)c(C(=O)c2c[nH]c3ncc(Cl)cc23)c1F
Outline: as §1

barasertib = compound: CCN(CCCOc1ccc2c(Nc3cc(CC(=O)Nc4cccc(F)c4)[nH]n3)ncnc2c1)CCOP(=O)(O)O [barasertib]
Outline: as §1

[2] = compound: CC[C@@H]1C(=O)N(C)c2cnc(Nc3ccc(C(=O)NC4CCN(C)CC4)cc3OC)nc2N1C1CCCC1
Outline: as §1

volasertib = compound: CC[C@@H]1C(=O)N(C)c2cnc(Nc3ccc(C(=O)N[C@H]4CC[C@H](N5CCN(CC6CC6)CC5)CC4)cc3OC)nc2N1C(C)C [volasertib]
Outline: as §1

[3] = compound: CCn1c(C(=O)N(C2CC2)C2CC2)cc2c3c(ncn3C)c(Nc3cc(C)n(C)n3)nc21
Outline: as §1

[4] = compound: CCn1cc(-c2ccnc3[nH]c(-c4cccc(CN(C)C)c4)cc23)c(-c2ccc(NC(=O)N(C)C)cc2)n1
Outline: as §1

[5] = compound: CN1CCC(CNc2ccc3ncc(-c4cccc(OC(F)(F)F)c4)n3n2)CC1
Outline: as §1

saracatinib = compound: CN1CCN(CCOc2cc(OC3CCOCC3)c3c(Nc4c(Cl)ccc5c4OCO5)ncnc3c2)CC1 [saracatinib]
Outline: as §1

sotrastaurin = compound: CN1CCN(c2nc(C3=C(c4c[nH]c5ccccc45)C(=O)NC3=O)c3ccccc3n2)CC1 [sotrastaurin]
Outline: as §1

Measured: log2 fold change

SHC1 isoform 6 (UniProt P29353)
UniProt P29353, sequence (P29353 whole entry, looked up): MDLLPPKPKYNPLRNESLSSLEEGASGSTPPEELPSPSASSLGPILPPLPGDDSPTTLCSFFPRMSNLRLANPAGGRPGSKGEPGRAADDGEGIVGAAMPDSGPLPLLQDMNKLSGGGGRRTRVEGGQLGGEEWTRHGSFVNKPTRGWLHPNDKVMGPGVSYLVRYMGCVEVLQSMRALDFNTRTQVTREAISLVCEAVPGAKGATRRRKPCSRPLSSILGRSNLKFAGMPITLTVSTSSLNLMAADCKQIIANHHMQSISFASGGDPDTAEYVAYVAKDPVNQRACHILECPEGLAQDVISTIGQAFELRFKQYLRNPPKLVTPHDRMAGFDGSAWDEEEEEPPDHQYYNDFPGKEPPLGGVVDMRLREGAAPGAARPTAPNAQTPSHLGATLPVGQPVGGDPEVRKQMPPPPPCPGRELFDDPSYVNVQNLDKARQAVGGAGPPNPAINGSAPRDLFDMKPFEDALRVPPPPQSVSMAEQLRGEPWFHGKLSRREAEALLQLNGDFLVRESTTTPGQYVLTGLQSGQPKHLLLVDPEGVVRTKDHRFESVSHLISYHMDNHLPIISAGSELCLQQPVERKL
active: [4] 0.635
inactive: vemurafenib 0.028 | [1] 0.003 | barasertib 0.008 | [2] -0.027 | volasertib 0.01 | [3] -0.035 | [5] -0.163 | saracatinib -0.007 | sotrastaurin 0.017

SYPL1 (UniProt Q16563)
UniProt Q16563, sequence (Q16563 whole entry, looked up): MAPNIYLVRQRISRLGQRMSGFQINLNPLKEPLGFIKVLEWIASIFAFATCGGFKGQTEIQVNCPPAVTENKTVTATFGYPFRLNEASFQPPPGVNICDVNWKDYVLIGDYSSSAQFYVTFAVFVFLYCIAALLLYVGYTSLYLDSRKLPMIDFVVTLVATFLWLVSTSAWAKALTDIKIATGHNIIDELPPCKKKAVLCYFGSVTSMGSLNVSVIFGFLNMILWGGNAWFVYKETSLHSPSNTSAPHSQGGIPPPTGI
active: [4] -0.418
inactive: vemurafenib -0.006 | [1] -0.019 | barasertib 0.076 | [2] 0.004 | volasertib 0.032 | [3] -0.011 | [5] 0.194 | saracatinib 0.01 | sotrastaurin 0.023

SSBP3 (UniProt Q9BWW4)
UniProt Q9BWW4, sequence (Q9BWW4 whole entry, looked up): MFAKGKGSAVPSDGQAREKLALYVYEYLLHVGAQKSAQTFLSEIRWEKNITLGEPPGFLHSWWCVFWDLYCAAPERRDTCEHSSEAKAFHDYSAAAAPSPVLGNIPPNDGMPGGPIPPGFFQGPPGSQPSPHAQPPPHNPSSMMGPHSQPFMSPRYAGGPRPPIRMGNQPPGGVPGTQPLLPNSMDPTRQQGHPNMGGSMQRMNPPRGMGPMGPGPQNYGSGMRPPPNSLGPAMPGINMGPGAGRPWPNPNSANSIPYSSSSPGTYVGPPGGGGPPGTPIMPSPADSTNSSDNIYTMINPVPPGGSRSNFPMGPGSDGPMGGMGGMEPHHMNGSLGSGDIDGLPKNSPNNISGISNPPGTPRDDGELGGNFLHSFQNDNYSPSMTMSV
inactive: vemurafenib -0.02 | [1] -0.033 | barasertib -0.049 | [2] -0.001 | volasertib 0.008 | [3] 0.038 | [4] -0.03 | [5] -0.083 | saracatinib 0.068 | sotrastaurin -0.005

SMG7 (UniProt Q92540)
UniProt Q92540, sequence (Q92540 whole entry, looked up): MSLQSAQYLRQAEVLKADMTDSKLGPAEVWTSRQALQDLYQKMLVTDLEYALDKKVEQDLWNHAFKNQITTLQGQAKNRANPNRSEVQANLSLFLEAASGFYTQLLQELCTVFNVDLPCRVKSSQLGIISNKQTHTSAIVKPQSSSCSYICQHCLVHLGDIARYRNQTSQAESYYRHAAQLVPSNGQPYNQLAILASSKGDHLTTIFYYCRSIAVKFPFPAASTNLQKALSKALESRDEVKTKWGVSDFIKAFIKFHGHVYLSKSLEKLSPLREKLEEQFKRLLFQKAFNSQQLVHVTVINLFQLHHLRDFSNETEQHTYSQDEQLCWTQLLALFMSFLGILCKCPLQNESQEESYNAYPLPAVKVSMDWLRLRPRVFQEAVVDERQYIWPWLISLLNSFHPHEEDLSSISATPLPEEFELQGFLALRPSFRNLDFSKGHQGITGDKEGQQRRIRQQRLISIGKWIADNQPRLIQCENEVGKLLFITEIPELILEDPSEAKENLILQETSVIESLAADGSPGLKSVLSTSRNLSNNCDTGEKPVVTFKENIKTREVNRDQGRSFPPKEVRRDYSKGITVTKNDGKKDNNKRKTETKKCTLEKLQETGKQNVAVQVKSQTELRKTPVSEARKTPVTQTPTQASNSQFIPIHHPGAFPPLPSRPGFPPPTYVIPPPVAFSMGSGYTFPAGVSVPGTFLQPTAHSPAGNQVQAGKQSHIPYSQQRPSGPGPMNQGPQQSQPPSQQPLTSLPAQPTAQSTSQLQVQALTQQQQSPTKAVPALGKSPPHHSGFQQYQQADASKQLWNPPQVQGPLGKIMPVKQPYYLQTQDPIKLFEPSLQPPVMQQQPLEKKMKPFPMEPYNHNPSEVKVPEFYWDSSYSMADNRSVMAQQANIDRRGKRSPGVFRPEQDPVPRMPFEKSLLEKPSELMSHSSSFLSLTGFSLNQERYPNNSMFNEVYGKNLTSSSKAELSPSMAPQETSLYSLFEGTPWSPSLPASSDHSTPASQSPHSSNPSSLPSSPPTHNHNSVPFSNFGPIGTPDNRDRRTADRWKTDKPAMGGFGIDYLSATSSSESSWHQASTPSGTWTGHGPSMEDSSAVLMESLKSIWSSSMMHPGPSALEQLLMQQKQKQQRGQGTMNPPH
inactive: vemurafenib 0.073 | [1] 0.011 | barasertib 0.098 | [2] 0.071 | volasertib -0.044 | [3] 0.074 | [4] -0.038 | [5] -0.014 | saracatinib 0.045 | sotrastaurin -0.02

TAF1B (UniProt Q53T94)
UniProt Q53T94, sequence (Q53T94 whole entry, looked up): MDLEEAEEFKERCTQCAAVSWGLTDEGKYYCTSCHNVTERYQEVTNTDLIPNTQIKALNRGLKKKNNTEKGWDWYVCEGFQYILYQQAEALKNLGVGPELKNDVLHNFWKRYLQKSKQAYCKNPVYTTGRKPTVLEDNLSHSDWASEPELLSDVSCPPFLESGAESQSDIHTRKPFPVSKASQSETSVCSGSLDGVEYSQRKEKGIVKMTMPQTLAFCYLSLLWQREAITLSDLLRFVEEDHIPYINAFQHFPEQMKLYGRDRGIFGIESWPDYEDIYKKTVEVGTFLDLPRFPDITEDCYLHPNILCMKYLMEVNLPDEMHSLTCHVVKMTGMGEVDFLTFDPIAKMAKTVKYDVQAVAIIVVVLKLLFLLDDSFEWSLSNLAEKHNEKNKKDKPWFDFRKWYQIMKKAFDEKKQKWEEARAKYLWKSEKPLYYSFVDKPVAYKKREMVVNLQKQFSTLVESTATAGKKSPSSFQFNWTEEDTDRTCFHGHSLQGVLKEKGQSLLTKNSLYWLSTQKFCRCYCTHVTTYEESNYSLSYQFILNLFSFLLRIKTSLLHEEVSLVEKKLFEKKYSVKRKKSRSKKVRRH
inactive: vemurafenib 0.397 | [1] -0.217 | barasertib 0.11 | [2] -0.212 | volasertib -0.057 | [3] -0.039 | [4] -0.12 | [5] 0.166 | saracatinib 0.045 | sotrastaurin 0.055

STK39 (UniProt Q9UEW8)
inactive: vemurafenib 0.002 | [1] 0.01 | barasertib 0.012 | [2] -0.046 | volasertib -0.048 | [3] 0.001 | [4] -0.013 | [5] -0.027 | saracatinib -0.002 | sotrastaurin 0.02

SVIP (UniProt Q8NHG7)
UniProt Q8NHG7, sequence (Q8NHG7 whole entry, looked up): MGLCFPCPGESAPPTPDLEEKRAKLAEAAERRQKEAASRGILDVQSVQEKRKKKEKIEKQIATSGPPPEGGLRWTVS
inactive: vemurafenib -0.014 | [1] 0.014 | barasertib 0.051 | [2] 0.079 | volasertib 0.095 | [3] -0.11 | [4] 0.033 | [5] 0.005 | saracatinib 0 | sotrastaurin -0.086
